Drawing on the supplement of paper PMC10849652, this text covers log2 fold change for 15 targets.

About 8,800 targets were measured; listed, in parts, are those with a hit and a random draw of the rest. About 0.5% of all pairs of compound and target were hits. A number with no mark means an inactive call.

What all share (assay): log2 fold change, soluble protein after heating vs DMSO (PISA); higher = thermal stabilisation; K562 lysate, 10 uM; active = over 0.2 and 3.5 SD of the protein, either way, in both replicates (recomputed)
Compound in one assay: C=CC(=O)N1CCC[C@@H](n2nc(-c3ccc(Oc4ccccc4)cc3)c3c(N)ncnc32)C1 [ibrutinib]
The essentials: (§1)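 To prepare the extract, K562 pellets were dounce-homogenised in PBS pH 7.4 with 1 mM MgCl2, giving crude material at 1 mg/mL protein. This was treated with 10 μM compound for 30 min, then heated in aliquots for 3 min over 48°C-58°C before pooling and addition of NP-40 to 0.5% at 4°C. Centrifugation at 21,000xg for 90 min left soluble protein in the supernatant, which TMTpro 16plex LC-MS/MS quantified with equalised channel sums. Results are log-two fold changes in thermal stability compared with solvent controls, from duplicates.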

Compound in assay [1]: CC(=O)c1cnc2ccc(-c3cc(Cl)c(O)c(Cl)c3)nc2c1N[C@H]1CC[C@H](CN(C)C)CC1
The essentials: as §1

Compound in a further assay: CC(C)(C)Cn1c(N)nc2ccc(-c3[nH]c(C(C)(C)C)nc3-c3ccc(F)cc3)nc21 [ralimetinib]
The essentials:
as §1

Compound in assay [2]: CC(C)(O)CC(=O)NCCn1ccc2ncnc(Nc3ccc(Oc4cccc(C(F)(F)F)c4)c(Cl)c3)c21
In short, it runs like this: as §1

Compound in assay [3]: CC(C)C1=C2N=C(C=C(N2N=C1)NCC3=CC=CC=C3)NCCCCCCN
The essentials:
as §1

Compound in assay [4]: CC1=C(C(CC(=O)N1)C2=CC=C(C=C2)C(F)(F)F)C(=O)NC3=C(C=C4C(=C3)C=NN4)F
In short, it runs like this:
as §1

Compound in assay [5]: CC1=C(C2=C(C=C1)C(=O)C3=CC=CC=C3N2CCCN)C
In short, it runs like this:
as §1

Compound in assay [6]: CC1=C(C=C(C=C1)NC(=O)C2=CC(=CC=C2)C(C)(C)C#N)NC3=CC4=C(C=C3)N=CN(C4=O)C
In short, it runs like this:
as §1

Compound in assay [7]: CC1=C(C=C(C=C1)NC(=O)C2=CC(=CC=C2)N(C)C)NC(=O)C3=CC=C(C=C3)O
In short, it runs like this:
as §1

Compound in assay [8]: CC1=CC=C(C=C1)SC2=C3C=C(SC3=CN=C2)C(=O)N
The essentials: as §1

Chain of UniProt P18859 (P18859 whole entry, looked up): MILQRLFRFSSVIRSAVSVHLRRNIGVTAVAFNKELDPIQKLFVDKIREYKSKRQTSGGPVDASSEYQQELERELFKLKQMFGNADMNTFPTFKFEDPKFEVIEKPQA
Chain of UniProt Q8ND76 (Q8ND76 whole entry, looked up): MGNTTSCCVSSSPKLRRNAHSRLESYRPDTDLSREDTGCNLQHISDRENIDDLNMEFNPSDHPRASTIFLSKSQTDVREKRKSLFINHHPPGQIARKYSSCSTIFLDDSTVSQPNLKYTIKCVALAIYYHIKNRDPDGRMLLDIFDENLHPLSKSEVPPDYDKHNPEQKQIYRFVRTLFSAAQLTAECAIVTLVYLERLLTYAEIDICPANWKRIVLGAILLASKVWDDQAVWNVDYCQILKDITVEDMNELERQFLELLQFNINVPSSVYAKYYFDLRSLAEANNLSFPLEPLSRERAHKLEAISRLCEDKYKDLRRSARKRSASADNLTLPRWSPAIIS
Chain of UniProt Q8N960 (Q8N960 whole entry, looked up): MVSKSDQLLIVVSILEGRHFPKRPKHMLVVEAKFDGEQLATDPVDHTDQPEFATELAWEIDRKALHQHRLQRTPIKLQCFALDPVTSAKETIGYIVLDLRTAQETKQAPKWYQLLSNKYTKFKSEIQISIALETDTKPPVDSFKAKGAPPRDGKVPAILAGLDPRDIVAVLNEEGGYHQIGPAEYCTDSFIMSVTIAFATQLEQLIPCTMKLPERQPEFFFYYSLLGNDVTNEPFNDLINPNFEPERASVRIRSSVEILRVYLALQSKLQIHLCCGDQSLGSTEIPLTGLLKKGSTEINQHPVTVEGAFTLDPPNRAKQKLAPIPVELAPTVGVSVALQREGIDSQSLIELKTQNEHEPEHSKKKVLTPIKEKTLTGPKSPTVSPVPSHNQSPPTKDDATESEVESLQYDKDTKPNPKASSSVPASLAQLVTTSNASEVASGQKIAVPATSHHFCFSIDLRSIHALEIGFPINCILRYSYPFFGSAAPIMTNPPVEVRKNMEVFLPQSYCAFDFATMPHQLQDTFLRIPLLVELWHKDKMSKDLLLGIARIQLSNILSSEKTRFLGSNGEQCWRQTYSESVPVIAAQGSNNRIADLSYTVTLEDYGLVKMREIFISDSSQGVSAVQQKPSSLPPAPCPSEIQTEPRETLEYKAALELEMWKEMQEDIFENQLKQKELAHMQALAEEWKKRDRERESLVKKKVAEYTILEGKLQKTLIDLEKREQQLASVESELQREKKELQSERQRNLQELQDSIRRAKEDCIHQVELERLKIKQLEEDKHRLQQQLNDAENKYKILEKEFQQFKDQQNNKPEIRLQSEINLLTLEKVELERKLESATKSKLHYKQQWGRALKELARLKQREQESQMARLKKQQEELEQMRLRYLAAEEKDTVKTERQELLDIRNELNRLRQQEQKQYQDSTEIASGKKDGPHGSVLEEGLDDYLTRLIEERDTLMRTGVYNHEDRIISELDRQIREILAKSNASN
Chain of UniProt O95429 (O95429 whole entry, looked up): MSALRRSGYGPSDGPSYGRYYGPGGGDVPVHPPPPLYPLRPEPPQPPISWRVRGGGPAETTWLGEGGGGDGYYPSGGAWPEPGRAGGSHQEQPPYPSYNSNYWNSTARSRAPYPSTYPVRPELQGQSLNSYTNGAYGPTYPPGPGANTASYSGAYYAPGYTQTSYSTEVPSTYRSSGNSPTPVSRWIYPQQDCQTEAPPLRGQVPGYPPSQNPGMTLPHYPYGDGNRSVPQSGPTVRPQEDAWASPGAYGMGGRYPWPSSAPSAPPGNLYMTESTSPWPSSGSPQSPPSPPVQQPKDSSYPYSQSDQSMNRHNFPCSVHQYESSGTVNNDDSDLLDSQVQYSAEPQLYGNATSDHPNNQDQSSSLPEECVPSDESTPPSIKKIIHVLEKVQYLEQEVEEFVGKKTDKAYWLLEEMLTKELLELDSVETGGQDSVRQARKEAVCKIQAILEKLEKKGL
Chain of UniProt O75419 (O75419 whole entry, looked up): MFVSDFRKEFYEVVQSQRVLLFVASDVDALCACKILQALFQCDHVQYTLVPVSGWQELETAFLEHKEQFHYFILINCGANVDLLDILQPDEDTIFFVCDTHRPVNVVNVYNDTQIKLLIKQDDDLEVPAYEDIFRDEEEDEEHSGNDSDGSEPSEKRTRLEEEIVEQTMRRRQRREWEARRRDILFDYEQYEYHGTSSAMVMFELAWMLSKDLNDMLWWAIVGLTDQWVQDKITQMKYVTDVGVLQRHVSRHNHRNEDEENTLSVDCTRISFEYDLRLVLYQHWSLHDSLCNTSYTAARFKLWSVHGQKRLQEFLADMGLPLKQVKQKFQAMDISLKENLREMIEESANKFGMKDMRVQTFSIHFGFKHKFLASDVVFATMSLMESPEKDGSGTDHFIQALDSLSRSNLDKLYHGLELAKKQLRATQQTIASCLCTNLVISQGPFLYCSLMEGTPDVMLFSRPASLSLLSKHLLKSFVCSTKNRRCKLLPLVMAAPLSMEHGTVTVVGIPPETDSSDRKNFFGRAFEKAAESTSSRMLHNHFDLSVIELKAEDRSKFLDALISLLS
Chain of UniProt Q12983 (Q12983 whole entry, looked up): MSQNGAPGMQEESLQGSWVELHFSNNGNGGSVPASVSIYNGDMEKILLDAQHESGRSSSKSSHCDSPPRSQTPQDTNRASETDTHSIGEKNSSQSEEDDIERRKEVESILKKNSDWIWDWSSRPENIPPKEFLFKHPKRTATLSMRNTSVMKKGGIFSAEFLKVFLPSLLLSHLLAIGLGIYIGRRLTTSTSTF
Chain of UniProt Q9NXV6 (Q9NXV6 whole entry, looked up): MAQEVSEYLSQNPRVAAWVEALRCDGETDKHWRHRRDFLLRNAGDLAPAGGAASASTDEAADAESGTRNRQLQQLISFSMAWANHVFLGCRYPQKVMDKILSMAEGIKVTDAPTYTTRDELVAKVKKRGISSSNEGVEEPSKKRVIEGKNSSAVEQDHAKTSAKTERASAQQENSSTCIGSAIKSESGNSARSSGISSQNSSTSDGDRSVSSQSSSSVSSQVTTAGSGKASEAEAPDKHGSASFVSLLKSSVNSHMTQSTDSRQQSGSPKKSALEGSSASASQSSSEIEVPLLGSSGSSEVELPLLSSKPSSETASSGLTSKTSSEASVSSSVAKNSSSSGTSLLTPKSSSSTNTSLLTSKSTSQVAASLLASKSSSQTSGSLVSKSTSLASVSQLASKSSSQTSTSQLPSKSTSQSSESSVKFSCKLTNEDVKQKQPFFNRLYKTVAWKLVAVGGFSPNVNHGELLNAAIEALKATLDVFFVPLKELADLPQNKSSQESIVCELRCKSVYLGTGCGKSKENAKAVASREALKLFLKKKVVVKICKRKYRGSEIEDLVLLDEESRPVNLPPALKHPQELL
Chain of UniProt Q9Y4P1 (Q9Y4P1 whole entry, looked up): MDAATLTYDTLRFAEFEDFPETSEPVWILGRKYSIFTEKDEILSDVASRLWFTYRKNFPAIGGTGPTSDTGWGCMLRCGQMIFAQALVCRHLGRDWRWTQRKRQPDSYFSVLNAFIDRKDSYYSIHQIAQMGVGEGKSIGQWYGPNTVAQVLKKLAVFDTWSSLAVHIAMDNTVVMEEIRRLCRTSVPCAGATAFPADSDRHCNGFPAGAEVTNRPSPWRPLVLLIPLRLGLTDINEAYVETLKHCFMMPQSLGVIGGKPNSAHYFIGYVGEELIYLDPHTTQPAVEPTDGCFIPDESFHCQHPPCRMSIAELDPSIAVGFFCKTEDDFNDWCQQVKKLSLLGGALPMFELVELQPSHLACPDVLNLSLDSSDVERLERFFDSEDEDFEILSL
Chain of UniProt P21127 (P21127 whole entry, looked up): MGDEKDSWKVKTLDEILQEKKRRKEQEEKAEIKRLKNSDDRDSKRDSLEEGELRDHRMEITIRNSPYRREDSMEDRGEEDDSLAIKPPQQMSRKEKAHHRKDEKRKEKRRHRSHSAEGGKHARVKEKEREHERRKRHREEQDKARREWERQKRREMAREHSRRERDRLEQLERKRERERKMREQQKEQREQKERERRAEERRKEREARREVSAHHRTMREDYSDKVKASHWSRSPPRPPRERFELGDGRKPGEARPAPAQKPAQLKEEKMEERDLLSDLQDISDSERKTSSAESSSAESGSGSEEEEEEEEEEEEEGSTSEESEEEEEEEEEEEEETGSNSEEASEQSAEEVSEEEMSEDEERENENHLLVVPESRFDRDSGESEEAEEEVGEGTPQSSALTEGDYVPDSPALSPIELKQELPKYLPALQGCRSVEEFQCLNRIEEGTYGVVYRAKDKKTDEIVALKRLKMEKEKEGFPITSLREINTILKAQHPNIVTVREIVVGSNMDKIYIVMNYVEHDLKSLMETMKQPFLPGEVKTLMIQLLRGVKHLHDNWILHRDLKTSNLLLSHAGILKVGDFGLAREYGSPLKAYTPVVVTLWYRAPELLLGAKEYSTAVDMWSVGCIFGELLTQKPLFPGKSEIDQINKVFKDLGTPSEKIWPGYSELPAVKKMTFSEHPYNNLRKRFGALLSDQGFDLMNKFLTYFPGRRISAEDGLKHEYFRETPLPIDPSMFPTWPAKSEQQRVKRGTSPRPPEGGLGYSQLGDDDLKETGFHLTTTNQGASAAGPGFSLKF
Chain of UniProt P15313 (P15313 whole entry, looked up): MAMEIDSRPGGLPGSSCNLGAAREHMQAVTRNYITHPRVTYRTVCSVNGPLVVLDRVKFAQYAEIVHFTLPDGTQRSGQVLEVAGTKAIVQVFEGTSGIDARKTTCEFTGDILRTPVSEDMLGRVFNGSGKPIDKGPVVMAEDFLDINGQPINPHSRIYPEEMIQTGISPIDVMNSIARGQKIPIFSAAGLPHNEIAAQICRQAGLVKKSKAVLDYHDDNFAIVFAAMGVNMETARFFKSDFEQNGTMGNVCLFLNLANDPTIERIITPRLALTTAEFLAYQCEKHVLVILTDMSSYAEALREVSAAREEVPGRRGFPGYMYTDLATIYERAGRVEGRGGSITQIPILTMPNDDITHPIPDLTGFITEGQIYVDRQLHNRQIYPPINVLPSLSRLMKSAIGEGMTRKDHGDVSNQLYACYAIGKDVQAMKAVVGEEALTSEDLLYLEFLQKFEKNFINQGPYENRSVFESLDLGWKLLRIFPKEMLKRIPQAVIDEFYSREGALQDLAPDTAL

For ATG4B (UniProt Q9Y4P1), the log2 fold change in the assay with ibrutinib is 0.037; in assay [1], 0.021; in the assay with ralimetinib it was 0.016; in [2] it was -0.028; in [3] it was -0.019; in assay [4], -0.014. Moreover, the log2 fold change is 0.033 in assay [5], 0.005 in [6], 0.046 in [7] and 0.013 in [8].
Consider CDK11B (UniProt P21127), for which the log2 fold change was -0.008 with ibrutinib; 0.438 (active) in assay [1]; 0.028 with ralimetinib; 0.034 in [2]; 0.01 in assay [3]; -0.027 in [4]. The log2 fold change in [5] was -0.011; in [6] it was 0; in [7], 0.01; in [8], 0.003.
As to BNIP3 (UniProt Q12983), the log2 fold change in the assay with ibrutinib was 0.04; in [1] it was 0.048; with ralimetinib, 0.032; in [2], 0.01; in [3] it was -0.002; in [4] it was -0.068. Besides, the log2 fold change in assay [5] is -0.002; in assay [6], 0.045; in [7] it was -0.047; in [8], 0.003.
Regarding C1orf112 (UniProt Q9NSG2), the log2 fold change in the assay with ibrutinib is 0.014; in assay [1], 0.038; with ralimetinib, 0.022; in [2] it was -0.061; in [3], 0.017; in assay [4], 0.067. Besides, the log2 fold change in assay [5] is -0.085; in assay [6], -0.029; in assay [7], 0.036; in assay [8], 0.091.
As for ATP5PF isoform 2 (UniProt P18859), the log2 fold change with ibrutinib is 0.069; in assay [1], -0.055; with ralimetinib, -0.003; in assay [2], 0.063; in assay [3] it was -0.053; in assay [4], -0.032. Further, the log2 fold change is -0.055 in [5], 0.026 in assay [6], 0.05 in assay [7] and 0.083 in assay [8].
Take CDKN2AIP (UniProt Q9NXV6): the log2 fold change in the assay with ibrutinib was -0.003; in assay [1], -0.038; with ralimetinib it was -0.013; in [2] it was 0.029; in [3], -0.04; in assay [4], -0.009. Moreover, the log2 fold change was 0.03 in assay [5], 0.004 in assay [6], -0.019 in assay [7] and -0.009 in assay [8].
As for CEP120 (UniProt Q8N960), the log2 fold change with ibrutinib was -0.02; in assay [1], -0.061; with ralimetinib it was -0.076; in [2], -0.132; in assay [3], 0.001; in assay [4], -0.174. Moreover, the log2 fold change in assay [5] was -0.224; in assay [6] it was -0.015; in assay [7], 0.001; in assay [8], -0.085.
Regarding CANX isoform 2 (UniProt P27824), the log2 fold change was -0.046 with ibrutinib; -0.009 in assay [1]; -0.029 with ralimetinib; 0.003 in [2]; 0.007 in assay [3]; 0.001 in assay [4]. Moreover, the log2 fold change in assay [5] is -0.004; in assay [6], 0.011; in assay [7], 0.029; in assay [8], -0.025.
Take BAG4 (UniProt O95429): the log2 fold change in the assay with ibrutinib was 0.082; in assay [1] it was 0.005; with ralimetinib, -0.009; in assay [2], 0.02; in [3], -0.035; in assay [4] it was -0.014. Also, the log2 fold change in [5] was 0; in assay [6], -0.375 (active); in [7] it was -0.021; in [8], -0.017.
Consider CDK2 (UniProt P24941), for which the log2 fold change with ibrutinib was -0.031; in assay [1] it was 0.362 (active); in the assay with ralimetinib, -0.038; in assay [2] it was 0.006; in assay [3], -0.036; in assay [4] it was -0.026. The log2 fold change in assay [5] is -0.016; in assay [6] it was -0.017; in [7], -0.003; in assay [8], -0.015.
Turning to BRD4 (UniProt O60885), the log2 fold change is -0.011 in the assay with ibrutinib; -0.017 in assay [1]; 0.023 with ralimetinib; -0.042 in [2]; -0.016 in [3]; -0.006 in assay [4]. The log2 fold change is 0.001 in [5], 0.061 in assay [6], 0.006 in [7] and -0.021 in [8].
For ATP6V1B1 (UniProt P15313), the log2 fold change in the assay with ibrutinib is -0.001; in assay [1] it was 0; with ralimetinib, 0.037; in [2] it was -0.025; in [3] it was -0.013; in assay [4], 0.024. In addition, the log2 fold change in assay [5] is -0.011; in assay [6], 0.005; in assay [7], 0.031; in assay [8], -0.015.
Regarding CDC45 isoform 3 (UniProt O75419), the log2 fold change with ibrutinib is 0.034; in assay [1], 0.045; with ralimetinib, 0.014; in assay [2], 0.021; in assay [3], -0.005; in assay [4], 0.036. Besides, the log2 fold change was -0.006 in assay [5], -0.032 in assay [6], 0.031 in assay [7] and -0.004 in assay [8].
For the target CCNY (UniProt Q8ND76), the log2 fold change with ibrutinib is 0; in [1] it was -0.013; with ralimetinib it was -0.046; in assay [2], -0.099; in assay [3], 0.014; in assay [4], -0.036. Also, the log2 fold change in assay [5] was 0.023; in [6], 0.063; in assay [7], 0.078; in [8], 0.001.
For ATP11A (UniProt P98196), the log2 fold change is -0.02 with ibrutinib; 0.091 in [1]; 0.122 with ralimetinib; -0.046 in assay [2]; -0.017 in [3]; -0.019 in [4]. Moreover, the log2 fold change in [5] was -0.065; in assay [6], -0.006; in assay [7], -0.074; in assay [8] it was 0.02.
